# Unmarked numbers belong to inactive results. Inconclusive results are not listed. Activity calls are given as the source filed them. Unless noted, calls follow the shape of the dose curve; as a rule, active = well fitted curve in the direction sought with a large enough effect; inconclusive = small, poorly fitted or top-dose-only effect, or another doubt; inactive = no such curve, though single readings can be large; an effect the other way counts as inactive or inconclusive.
# Experiments:
# Tov-21-G = experiment: Primary qHTS to identify gynecologic anti-cancer compounds using libraries of approved drugs and bioactive compounds (AID 1345084); conditions: Gynecologic cancer cell panel viability, ATPlite luminescence, 48 h; series mostly up to 57.5 µM; also: nearly all actives have a fitted effect of over 55% in size; also: potency is read from the fitted curve at half-maximal effect
# Method in brief: (§1)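 48 h compound exposure at 37 C, 5% CO2; five-point qHTS. ATPlite luminescence readout of cell ATP.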
# astro = experiment: Drug repurposing screens with cells derived from glioblastoma tumor samples (AID 1345199); conditions: viability, ATP luminescence, 48 h; series mostly up to 45.9 µM; also: nearly all actives have a fitted effect of over 40% in size; also: potency is read from the fitted curve at half-maximal effect; as to activity, negative = cell killing: % is scaled to controls: 0 for no effect and ±100 for the full control effect
# Method in brief: (§2)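 Primary testing used CD133+ neurospheres from four GBM patients, seven concentrations, 48 h exposure and ATP-based viability; confirmation added three slower-growing patient lines.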
# [1] = qHTS assay for small molecule activators of the human pregnane X receptor (PXR) signaling pathway (AID 720659; call rule not given here; also: 0% is about no effect)
# [2] = Drug repurposing screens with cells derived from glioblastoma tumor samples (AID 1345199); conditions: GBM patient neurospheres viability, ATP luminescence, 48 h; also: nearly all actives have a fitted effect of over 40% in size; also: potency is read from the fitted curve at half-maximal effect; as to activity, negative = cell killing: % is scaled to controls: 0 for no effect and ±100 for the full control effect
# Method in brief: as §2
# Tov112D = experiment: Primary qHTS to identify gynecologic anti-cancer compounds using libraries of approved drugs and bioactive compounds (AID 1345084); conditions: Gynecologic cancer cell panel viability, ATPlite luminescence, 48 h; series mostly up to 57.5 µM; also: nearly all actives have a fitted effect of over 55% in size; also: potency is read from the fitted curve at half-maximal effect
# Method in brief: as §1
# [3] = biological target: Nuclear receptor subfamily 1 group I member 2 (Rattus norvegicus) (UniProt Q9R1A7); experiment: qHTS assay for small molecule activators of the rat pregnane X receptor (rPXR) signaling pathway (AID 651751; call rule not given here; also: 0% is about no effect); conditions: rPXR reporter cells, luciferase (One-Glo), 24 h
# [4] = qHTS assay to identify inhibitors of the type 1 interferon - major histocompatibility complex class I in skeletal muscle: Counter screen cell viability and HiBit confirmation (AID 1347412); conditions: iHSKM muscle cells + IFN-b, HiBiT or CellTiter-Glo, 24 h; Potency: HiBiT; Viability, at 45.9 µM (top of the series); also: % is scaled to controls: 0 for no effect and ±100 for the full control effect; nearly all actives have a fitted effect of over 60% in size
# Method in brief: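 Duplicate plates, pinned identically: one read for HiBiT-tagged endogenous HLA-B luminescence, the other for ATP-content viability via CellTiter Glo. Cells were genome-engineered human myoblasts given 4 ng/ml IFN-b; compounds 12-pt, 1:3 from 46 uM final; 24 hr exposure.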
# [5] = at 46.1 µM (top of the series), tumour line C
# Chain of Nuclear receptor subfamily 1 group I member 2 (Rattus norvegicus) (Q9R1A7 whole entry, looked up): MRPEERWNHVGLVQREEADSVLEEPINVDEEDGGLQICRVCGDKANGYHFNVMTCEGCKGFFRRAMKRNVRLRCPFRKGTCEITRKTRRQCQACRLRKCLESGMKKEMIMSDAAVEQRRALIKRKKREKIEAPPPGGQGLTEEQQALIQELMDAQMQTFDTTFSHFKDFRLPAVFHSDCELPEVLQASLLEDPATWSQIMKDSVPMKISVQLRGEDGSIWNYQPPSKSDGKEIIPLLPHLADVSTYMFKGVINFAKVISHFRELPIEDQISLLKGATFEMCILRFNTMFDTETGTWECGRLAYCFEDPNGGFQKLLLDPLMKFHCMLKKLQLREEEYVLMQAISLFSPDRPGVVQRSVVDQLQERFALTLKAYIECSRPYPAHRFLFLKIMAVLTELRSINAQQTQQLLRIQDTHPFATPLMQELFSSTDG
structure (smiles),measurement,setting,value
CCCCCCCCCCCCCCCC[n+]1ccccc1,Potency,Tov-21-G,31.6 µM (active)
same,Potency,astro,3.16 µM (active)
same,outcome,[1],inactive
NCC(=O)O,"activity, negative = cell killing","[2]; at 45.9 µM (top of the series), tumour line B",10.4%
same,"activity, negative = cell killing","[2]; at 45.9 µM (top of the series), tumour line D",4.74%
same,"activity, negative = cell killing","[2]; at 46 µM (top of the series), tumour line A",1.41%
same,"activity, negative = cell killing",[2]; [5],-6.24%
same,Potency,astro,inactive
OCCOCCN1CCN(C(c2ccccc2)c2ccc(Cl)cc2)CC1 (configuration not stated),Potency,Tov-21-G,inactive
same,Potency,Tov112D,inactive
same,Potency,astro,inactive
same,max response,[3],-2.98%
O=C1NCCN1CCN1CCC(c2cn(-c3ccc(F)cc3)c3ccc(Cl)cc23)CC1,Potency,astro,17.8 µM (active)
Cc1c(C)c2c(c(C)c1OC(=O)CCC(=O)OCCO)CC[C@@](C)(CCC[C@H](C)CCC[C@H](C)CCCC(C)C)O2,Potency,astro,12.6 µM (active)
C[C@H]1C[C@@H]2[C@H]([C@@H](O)C[C@@]3(C)[C@H]2CC[C@]3(O)C(=O)CO)[C@@]2(C)C=CC(=O)C=C12,Potency,Tov-21-G,inactive
same,Potency,Tov112D,inactive
same,Potency,[4],inactive
Cc1cc(OCCOCC[N+](C)(C)Cc2ccccc2)ccc1C(C)(C)CC(C)(C)C,Potency,Tov-21-G,inactive
same,Potency,astro,15.8 µM (active)
CCN(CC)CCOc1ccc(/C(=C(\Cl)c2ccccc2)c2ccccc2)cc1,Potency,Tov112D,inactive
same,Potency,astro,17.8 µM (active)
same,Potency,[4],inactive
Nc1ccc2cc3ccc(N)cc3nc2c1,Potency,Tov112D,28.2 µM (active)
same,"activity, negative = cell killing",[2]; [5],-19.3%
same,Potency,[2]; tumour line A,22.4 µM (active)
same,Potency,[2]; tumour line B,14.1 µM (active)
same,Potency,[2]; tumour line D,7.94 µM (active)
same,Potency,astro,10 µM (active)
O=C(OCC1(COC(=O)c2cccnc2)CCCC(COC(=O)c2cccnc2)(COC(=O)c2cccnc2)C1O)c1cccnc1,Potency,Tov-21-G,inactive
same,Potency,Tov112D,inactive
same,Potency,astro,inactive
O=[N+]([O-])c1ccc(O)c2ncccc12,Potency,Tov112D,28.2 µM (active)
same,Potency,astro,3.55 µM (active)
O=C(Nc1ccc(Cl)cc1)Nc1ccc(Cl)c(C(F)(F)F)c1,Potency,Tov112D,31.6 µM (active)
same,Potency,astro,10 µM (active)
CCCCCCCCCCCCCCCC[N+](C)(C)Cc1ccccc1,Potency,astro,12.6 µM (active)
CCCCCCCCCCCC[N+](C)(C)Cc1ccccc1,Potency,Tov-21-G,7.94 µM (active)
same,Potency,Tov112D,25.1 µM (active)
same,Potency,astro,11.2 µM (active)
same,max response,[3],0.668%
same,outcome,[1],inactive
O=c1[nH]sc2cc(Cl)ccc12,Potency,Tov112D,inactive

# Reference: PubChem BioAssay (NCATS)
